Test [1] in a line: ATG_PBREM_CIS: Attagene CIS-FACTORIAL HepG2 Assay for human Phenobarbital-responsive Enhancer Module (PBREM) (AID 2282955). As to conditions: HepG2 PBREM cis-reporter, Attagene multiplexed transcription; actives raise or lower the signal. In a few lines: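 HepG2 cells transiently transfected with multiple cis-regulated reporter units measure endogenous transcription factor activity; 24 h compound exposure. Reporter mRNA quantified by RT-PCR, fluorescent labelling, HpaI digestion and capillary electrophoresis; bidirectional fit versus DMSO.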

Test [2] addresses Paired box protein Pax-6 (Homo sapiens) (UniProt P26367). Description: ATG_Pax6_CIS: Attagene CIS-FACTORIAL HepG2 Assay for human Paired Box 6 (PAX6) (AID 2282956). The settings on record: HepG2 CIS-FACTORIAL PAX6 reporter transcription, RNA readout; actives raise or lower the signal. In a few lines: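 HepG2 cells transiently transfected with cis-promoter-driven multiplexed reporter units sensing endogenous transcription factor activity; 24 h chemical exposure. Reporter mRNA quantified by RT-PCR, 6-FAM labelling, HpaI digestion and capillary electrophoresis; bidirectional fit versus DMSO baseline.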

Test [3] is described as follows: ATG_PXRE_CIS: Attagene CIS-FACTORIAL HepG2 Assay for human Pregnane X Receptor Element (PXRE) (AID 2282957). The settings on record: HepG2 Attagene CIS-FACTORIAL PXRE reporter, mRNA; actives raise or lower the signal. In a few lines:
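Transfect HepG2 with MRTUs (cis promoter elements); dose chemical, incubate 24 h; isolate RNA, RT with oligo(dT), PCR, 6-FAM label, HpaI cut, CE. Gain/loss fit vs DMSO.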

Test [4] is described as follows: ATG_PPRE_CIS: Attagene CIS-FACTORIAL HepG2 Assay for human Peroxisome Proliferator-activated Response Element (PPRE) (AID 2282958). The settings on record: HepG2 PPRE cis-element reporter, Attagene transcription factor profiling; actives raise or lower the signal. The essentials: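 HepG2 cells are transiently transfected with multiplexed cis-promoter reporter units to report endogenous PPAR activity. After 24 h dosing, reporter mRNA is read by RT-PCR and capillary electrophoresis. Fitting is bidirectional against DMSO.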

The nature of test [5]: ATG_RORE_CIS: Attagene CIS-FACTORIAL HepG2 Assay for human RAR-related Orphan Receptor Element (RORE) (AID 2282959). As to conditions: HepG2 Attagene cis-factorial RORE reporter, mRNA; actives raise or lower the signal. The essentials:
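HepG2 cells carrying transiently transfected cis-regulated reporter units; RORE-driven reporter mRNA quantified 24 h post-dosing by RT-PCR, 6-FAM primer extension, HpaI digestion and capillary electrophoresis. Bidirectional fit versus DMSO.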

Test [6] addresses Transcription factor Sp1 (Homo sapiens) (UniProt P08047). Briefly: ATG_Sp1_CIS: Attagene CIS-FACTORIAL HepG2 Assay for human Specificity Protein 1 (Sp1) (AID 2282961). As to conditions: HepG2 Sp1 cis-reporter transcription, actives raise or lower the signal. In a few lines:
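HepG2 cells transiently transfected with multiplexed cis-regulated reporter constructs, chemical exposure 24 h. Reporter mRNA quantified by RT-PCR with capillary electrophoresis; bidirectional fit relative to DMSO.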

A short description of test [7]: ATG_SREBP_CIS: Attagene CIS-FACTORIAL HepG2 Assay for human Sterol Regulatory Element Binding (SREBP) (AID 2282962). As to conditions: HepG2 Attagene cis-factorial SREBP reporter, mRNA; actives raise or lower the signal. In a few lines:
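HepG2 cells transiently transfected with multiplexed cis-promoter reporter units sensing endogenous transcription factors; reporter mRNA measured 24 h after dosing by RT-PCR, 6-FAM labeling, HpaI digestion and capillary electrophoresis. Bidirectional fit versus DMSO.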

For test [8], the target named is Signal transducer and activator of transcription 3 (Homo sapiens) (UniProt P40763). Briefly: ATG_STAT3_CIS: Attagene CIS-FACTORIAL HepG2 Assay for human Signal Transducer and Activator of Transcription 3 (STAT3) (AID 2282963). As to conditions: HepG2, Attagene cis-factorial STAT3 reporter transcription; actives raise or lower the signal. The essentials:
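Endogenous STAT3-responsive cis-element activity was read in transiently transfected HepG2 cells after 24 h treatment. Reporter transcripts were quantified via RT-PCR and capillary electrophoresis, with DMSO as negative control and bidirectional curve fitting.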

A short description of test [9]: ATG_TA_CIS: Attagene CIS-FACTORIAL HepG2 Assay for human TA Basal Promoter (AID 2282964). As to conditions: HepG2 Attagene CIS-factorial TA basal promoter reporter; actives raise or lower the signal. In a few lines: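 Fluorescence from labelled RT-PCR reporter fragments, separated by capillary electrophoresis, gives the signal. Cells: HepG2 transiently carrying multiple reporter units, 24 h chemical dosing. Gain or loss relative to DMSO.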

Test [10] in a line: ATG_TCF_b_cat_CIS: Attagene CIS-FACTORIAL HepG2 Assay for human T-Cell-Factor with beta-catenin (TCF/b-cat) (AID 2282965). As to conditions: HepG2 TCF/beta-catenin cis-reporter transcription, actives raise or lower the signal. In a few lines:
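Endogenous TCF/LEF activity read as reporter transcript level via RT-PCR and capillary electrophoresis fluorescence in transfected HepG2, 24 h exposure; gain or loss of signal fitted against DMSO controls.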

A short description of test [11]: ATG_TAL_CIS: Attagene CIS-FACTORIAL HepG2 Assay for human TAL Basal Promoter (AID 2282966).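 Further: background control endpoint measuring basal TAL promoter reporter mRNA not a specific factor.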 As to conditions: HepG2 Attagene cis-factorial TAL promoter reporter; actives raise or lower the signal. In a few lines:
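Fluorescence of labelled reporter cDNA fragments, resolved by capillary electrophoresis, gave the readout. Human HepG2 liver cells carried transiently transfected cis-element reporter units and were treated for 24 hours; activity was fitted bidirectionally against DMSO.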

Test [12] can be described thus: ATG_TGFb_CIS: Attagene CIS-FACTORIAL HepG2 Assay for human Transforming Growth Factor (TGF) (AID 2282967). The settings on record: HepG2 Attagene CIS TGFb reporter, mRNA transcription; actives raise or lower the signal. The essentials: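 Bidirectional fitting relative to DMSO gave the endpoint. Underlying data: reporter mRNA from HepG2 cells carrying transiently transfected cis-regulated reporter constructs, harvested 24 h after dosing and analyzed by RT-PCR and capillary electrophoresis.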

A short description of test [13]: ATG_VDRE_CIS: Attagene CIS-FACTORIAL HepG2 Assay for human Vitamin D Receptor Element (VDRE) (AID 2282968). As to conditions: HepG2 VDRE cis-reporter transcription, actives raise or lower the signal. In a few lines:
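Reporter mRNA induction, quantified by capillary electrophoresis of fluorescently labelled RT-PCR products, was read 24 h after dosing HepG2 cells carrying transiently transfected cis-regulated reporter units; gain or loss relative to DMSO.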

Test [14] addresses Estrogen receptor (Homo sapiens) (UniProt P03372). Briefly: ATG_ERa_TRANS: Attagene TRANS-FACTORIAL HepG2 Assay for human Estrogen Receptor alpha (ERa) (AID 2282970; active means hit-call score of the fitted dose curve at least 0.9, where 1 is the maximum). As to conditions: HepG2 Attagene TRANS ERa GAL4 reporter, mRNA. In a few lines: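 Human liver HepG2, transient transfection of multiple GAL4-UAS reporter units; TRANS format (exogenous NR-Gal4 chimera). 24 h dosing. Readout: reporter mRNA, RT-PCR, 6-FAM primer extension, HpaI digest, capillary electrophoresis. Positive direction vs DMSO.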

In test [15] the target is X-box-binding protein 1 (Homo sapiens) (UniProt P17861). Description: ATG_Xbp1_CIS: Attagene CIS-FACTORIAL HepG2 Assay for human X-box Binding Protein 1 (XBP1) (AID 2282972). As to conditions: HepG2 XBP1 cis-element reporter, Attagene multiplex; actives raise or lower the signal. In a few lines:
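HepG2 cells transiently transfected with multiple cis-element reporter units report endogenous TF activity; 24 h exposure, then reporter mRNA measured by RT-PCR, 6-FAM labelling, HpaI digestion and capillary electrophoresis. Bidirectional fitting versus DMSO.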

Test [16] can be described thus: ATG_M_19_TRANS: Attagene TRANS-FACTORIAL HepG2 Assay for M19 Transcription Factor (Internal Marker) (AID 2282974; active means hit-call score of the fitted dose curve at least 0.9, where 1 is the maximum). The settings on record: HepG2 Attagene TRANS-FACTORIAL M19 internal marker reporter. In a few lines:
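HepG2 transiently transfected with GAL4-UAS multiplex reporter constructs, exposed 24 h; reporter RNA quantified by RT-PCR, 6-FAM labeling, HpaI digestion and capillary electrophoresis; internal background marker fitted upward versus DMSO.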

Test [17] in a line: ATG_Sox_CIS: Attagene CIS-FACTORIAL HepG2 Assay for human SRY-box transcription factor (SOX) (AID 2282960). The settings on record: HepG2 Attagene cis-factorial SOX reporter, mRNA; actives raise or lower the signal. The essentials:
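HepG2 cells transiently transfected with multiple cis-regulated reporter units, then dosed for 24 h. Reporter mRNA quantified by RT-PCR, fluorescent labelling, HpaI digestion and capillary electrophoresis; bidirectional fit versus DMSO.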

The target in test [18] is Nuclear receptor subfamily 1 group I member 3 (Homo sapiens) (UniProt Q14994). Briefly: ATG_CAR_TRANS: Attagene TRANS-FACTORIAL HepG2 Assay for human Constitutive Androstane Receptor (CAR) (AID 2282969; active means hit-call score of the fitted dose curve at least 0.9, where 1 is the maximum;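 further: activators raise reporter mRNA above DMSO so AC50 marks induction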). As to conditions: HepG2 Attagene TRANS-FACTORIAL CAR reporter. In a few lines: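 Readout is reporter mRNA induction, quantified by fluorescent primer extension and capillary electrophoresis after RT-PCR. Cells were HepG2 transiently carrying chimeric NR-Gal4 constructs with GAL4-UAS reporters, treated for 24 h; activity scored upward from DMSO.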
Nuclear receptor subfamily 1 group I member 3 (Homo sapiens), sequence (Q14994 whole entry, looked up, the tested form may be a part): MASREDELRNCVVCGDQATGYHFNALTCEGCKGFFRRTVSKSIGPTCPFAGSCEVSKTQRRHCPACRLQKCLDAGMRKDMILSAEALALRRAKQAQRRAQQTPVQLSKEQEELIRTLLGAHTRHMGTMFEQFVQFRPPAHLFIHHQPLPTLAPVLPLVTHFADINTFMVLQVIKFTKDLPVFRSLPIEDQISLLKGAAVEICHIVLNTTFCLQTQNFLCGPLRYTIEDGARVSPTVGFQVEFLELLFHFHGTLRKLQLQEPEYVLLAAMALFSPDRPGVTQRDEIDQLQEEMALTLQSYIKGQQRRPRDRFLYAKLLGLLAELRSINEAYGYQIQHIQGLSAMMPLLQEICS

Test [19] deals with Androgen receptor (Homo sapiens) (UniProt P10275). Description: ATG_AR_TRANS: Attagene TRANS-FACTORIAL HepG2 Assay for human Androgen Receptor (AR) (AID 2282973; active means hit-call score of the fitted dose curve at least 0.9, where 1 is the maximum). As to conditions: HepG2 Attagene TRANS-FACTORIAL AR reporter transcription. The essentials:
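Steps: transfect HepG2 with multiple GAL4-UAS reporter transcription units (TRANS format, exogenous NR-Gal4 protein); dose 24 h; isolate RNA, reverse-transcribe, PCR-amplify, FAM-label, HpaI-digest; resolve by capillary electrophoresis. Positive direction vs DMSO.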

What is called AC50 is the concentration giving half of the maximal activity seen.

SMILES strings stand for the structures. Results filed as inconclusive are left out. The source holds several records for some structures; these can differ, active in one and inactive in another. Calls of active or inactive are those of the source. How the source made its calls, unless noted: active means hit-call score of the fitted dose curve at least 0.9, where 1 is the maximum; inactive means score below 0.9.

Signal transducer and activator of transcription 3 (Homo sapiens), sequence (P40763 whole entry, looked up): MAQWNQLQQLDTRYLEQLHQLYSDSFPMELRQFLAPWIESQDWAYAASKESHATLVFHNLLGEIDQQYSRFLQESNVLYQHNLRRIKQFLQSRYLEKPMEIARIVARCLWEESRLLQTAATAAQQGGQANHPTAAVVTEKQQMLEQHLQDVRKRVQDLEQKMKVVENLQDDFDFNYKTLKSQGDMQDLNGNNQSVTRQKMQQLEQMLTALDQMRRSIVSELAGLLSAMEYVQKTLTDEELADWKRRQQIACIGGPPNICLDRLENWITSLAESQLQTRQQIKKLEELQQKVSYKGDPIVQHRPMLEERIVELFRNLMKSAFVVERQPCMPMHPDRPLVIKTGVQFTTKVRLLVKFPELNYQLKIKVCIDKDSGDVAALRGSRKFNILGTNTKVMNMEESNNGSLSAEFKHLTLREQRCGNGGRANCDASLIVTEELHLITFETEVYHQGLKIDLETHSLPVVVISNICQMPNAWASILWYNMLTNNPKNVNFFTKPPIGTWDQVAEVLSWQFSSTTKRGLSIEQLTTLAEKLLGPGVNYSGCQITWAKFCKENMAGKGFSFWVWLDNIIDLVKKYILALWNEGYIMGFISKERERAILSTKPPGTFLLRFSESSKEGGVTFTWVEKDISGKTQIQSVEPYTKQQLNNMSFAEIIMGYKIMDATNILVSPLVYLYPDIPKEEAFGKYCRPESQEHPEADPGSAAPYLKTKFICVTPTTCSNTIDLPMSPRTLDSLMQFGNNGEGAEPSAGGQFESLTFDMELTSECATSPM
Estrogen receptor (Homo sapiens), sequence (P03372 whole entry, looked up, the tested form may be a part): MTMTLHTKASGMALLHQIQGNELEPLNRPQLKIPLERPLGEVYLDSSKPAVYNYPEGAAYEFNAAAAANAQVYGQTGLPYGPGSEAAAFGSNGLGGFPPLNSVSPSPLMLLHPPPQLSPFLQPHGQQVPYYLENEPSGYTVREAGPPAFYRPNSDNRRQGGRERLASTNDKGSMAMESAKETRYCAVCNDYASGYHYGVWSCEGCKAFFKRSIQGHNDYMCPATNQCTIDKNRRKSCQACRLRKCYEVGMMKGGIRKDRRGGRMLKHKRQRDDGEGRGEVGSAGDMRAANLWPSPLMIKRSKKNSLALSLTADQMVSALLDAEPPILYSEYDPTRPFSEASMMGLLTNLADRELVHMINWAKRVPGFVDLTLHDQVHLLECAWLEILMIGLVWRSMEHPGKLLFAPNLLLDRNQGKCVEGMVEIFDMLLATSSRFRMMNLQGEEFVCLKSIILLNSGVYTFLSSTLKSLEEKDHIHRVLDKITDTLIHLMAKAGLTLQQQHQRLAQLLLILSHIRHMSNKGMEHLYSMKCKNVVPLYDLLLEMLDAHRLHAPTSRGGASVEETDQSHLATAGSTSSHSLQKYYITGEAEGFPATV
X-box-binding protein 1 (Homo sapiens), sequence (P17861 whole entry, looked up): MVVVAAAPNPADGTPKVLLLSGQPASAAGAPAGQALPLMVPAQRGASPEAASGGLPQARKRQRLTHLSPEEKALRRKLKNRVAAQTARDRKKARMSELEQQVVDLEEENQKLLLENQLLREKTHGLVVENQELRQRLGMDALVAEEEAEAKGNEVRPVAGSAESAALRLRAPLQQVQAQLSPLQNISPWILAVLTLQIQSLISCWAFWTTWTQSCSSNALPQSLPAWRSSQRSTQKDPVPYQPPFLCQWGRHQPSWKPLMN
Paired box protein Pax-6 (Homo sapiens), sequence (P26367 whole entry, looked up): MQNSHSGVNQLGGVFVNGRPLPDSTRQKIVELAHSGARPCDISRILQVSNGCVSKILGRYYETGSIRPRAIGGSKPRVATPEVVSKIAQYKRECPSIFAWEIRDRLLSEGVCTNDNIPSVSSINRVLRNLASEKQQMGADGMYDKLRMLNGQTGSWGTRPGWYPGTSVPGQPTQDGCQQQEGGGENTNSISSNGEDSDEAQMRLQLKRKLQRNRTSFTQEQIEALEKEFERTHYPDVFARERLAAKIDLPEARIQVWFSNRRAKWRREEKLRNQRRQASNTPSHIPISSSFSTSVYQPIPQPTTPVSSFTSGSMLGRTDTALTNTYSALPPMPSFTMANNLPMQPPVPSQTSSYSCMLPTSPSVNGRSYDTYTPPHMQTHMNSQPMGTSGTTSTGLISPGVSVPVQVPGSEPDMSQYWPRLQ
Transcription factor Sp1 (Homo sapiens), sequence (P08047 whole entry, looked up): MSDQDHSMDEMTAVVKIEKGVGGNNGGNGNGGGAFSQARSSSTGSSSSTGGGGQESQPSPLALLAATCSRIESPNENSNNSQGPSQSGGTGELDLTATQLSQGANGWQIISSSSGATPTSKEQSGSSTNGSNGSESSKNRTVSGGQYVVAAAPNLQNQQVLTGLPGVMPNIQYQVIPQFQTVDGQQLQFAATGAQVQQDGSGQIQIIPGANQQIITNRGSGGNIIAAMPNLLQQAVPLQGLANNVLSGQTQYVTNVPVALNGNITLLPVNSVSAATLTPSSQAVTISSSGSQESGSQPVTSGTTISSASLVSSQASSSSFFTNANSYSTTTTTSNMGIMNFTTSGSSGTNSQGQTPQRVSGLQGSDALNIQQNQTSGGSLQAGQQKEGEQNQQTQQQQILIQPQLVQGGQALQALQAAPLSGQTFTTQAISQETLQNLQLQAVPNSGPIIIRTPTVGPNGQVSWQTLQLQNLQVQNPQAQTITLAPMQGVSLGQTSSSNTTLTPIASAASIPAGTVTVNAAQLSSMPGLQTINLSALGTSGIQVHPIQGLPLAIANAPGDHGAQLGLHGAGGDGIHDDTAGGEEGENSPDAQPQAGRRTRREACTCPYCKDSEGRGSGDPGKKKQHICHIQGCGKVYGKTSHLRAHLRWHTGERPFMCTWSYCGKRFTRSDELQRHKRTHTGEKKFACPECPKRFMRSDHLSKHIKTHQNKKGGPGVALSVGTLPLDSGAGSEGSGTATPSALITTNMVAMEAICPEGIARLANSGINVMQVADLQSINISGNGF
Androgen receptor (Homo sapiens), sequence (P10275 whole entry, looked up, the tested form may be a part): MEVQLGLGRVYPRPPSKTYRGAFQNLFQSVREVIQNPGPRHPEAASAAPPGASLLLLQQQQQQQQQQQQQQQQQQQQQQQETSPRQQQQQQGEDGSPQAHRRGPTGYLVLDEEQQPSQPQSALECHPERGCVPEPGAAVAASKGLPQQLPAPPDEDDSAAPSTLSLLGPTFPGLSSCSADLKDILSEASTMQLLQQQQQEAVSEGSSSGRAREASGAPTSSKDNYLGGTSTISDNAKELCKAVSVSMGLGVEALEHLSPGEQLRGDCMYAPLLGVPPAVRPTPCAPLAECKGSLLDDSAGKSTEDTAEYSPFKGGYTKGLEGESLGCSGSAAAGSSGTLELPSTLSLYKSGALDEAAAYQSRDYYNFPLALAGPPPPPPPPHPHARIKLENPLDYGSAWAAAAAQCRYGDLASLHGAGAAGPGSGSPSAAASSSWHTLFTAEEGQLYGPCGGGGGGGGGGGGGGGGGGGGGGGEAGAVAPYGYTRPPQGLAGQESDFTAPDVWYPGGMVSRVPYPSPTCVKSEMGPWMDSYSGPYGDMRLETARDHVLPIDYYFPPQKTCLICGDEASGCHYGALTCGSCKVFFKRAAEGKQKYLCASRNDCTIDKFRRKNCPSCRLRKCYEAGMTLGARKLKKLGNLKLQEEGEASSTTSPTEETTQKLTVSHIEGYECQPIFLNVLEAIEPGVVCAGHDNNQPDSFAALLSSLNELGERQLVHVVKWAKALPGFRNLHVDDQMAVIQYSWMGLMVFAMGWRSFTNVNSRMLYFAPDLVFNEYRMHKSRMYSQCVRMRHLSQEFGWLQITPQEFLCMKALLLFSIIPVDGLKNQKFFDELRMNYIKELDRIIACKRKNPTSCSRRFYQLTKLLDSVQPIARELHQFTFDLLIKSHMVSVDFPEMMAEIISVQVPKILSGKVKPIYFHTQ

Consider `CC(Cl)CN(C)C` (centres undefined), for which the outcome in test [1], in test [2], in [3], in test [4], in test [5] and in test [6] was inactive. The compound was called inactive in test [7], in test [8], in test [9], in [10], in test [11] and in test [12]. Besides, the compound was called inactive in test [13], in test [14], in test [15] and in test [16].

`O=C(O)CF`: the result in [2], in [3], in test [5], in test [6], in [7] and in test [8] was inactive. The compound was classed as inactive in test [9], in test [10], in [11], in test [12], in test [13] and in [15]. The compound was classed as inactive in test [16]. In addition, the concentration at half-maximal activity (AC50) in test [3] is 100 µM (active).

In the case of `ClC(Cl)=C(c1ccc(Cl)cc1)c1ccccc1Cl`, the outcome in test [1], in test [17], in test [8], in [9], in test [10] and in test [12] was inactive. For the same compound, the compound was called inactive in test [13], in test [18], in [19] and in [16]. In addition, the half-maximal activity concentration (AC50) in test [2] is 100 µM (active); in [3], 2.77 µM (active); in [4], 55.3 µM (active); in test [6], 27.3 µM (active); in [7], 98.5 µM (active); in [11] it was 177 µM (active). Further, the half-maximal activity concentration (AC50) in test [14] is 2.02 µM (active); in test [15], 100 µM (active).

For the compound `CCNc1nc(Cl)nc(NC(C)(C)C)n1`, the outcome in [1], in [2], in test [4], in [5], in [6] and in [7] was inactive. Moreover, the result in test [8], in [9], in [10], in test [11], in test [12] and in test [13] was inactive. Moreover, the outcome in test [15] and in test [19] was inactive. Also, the AC50 is 6.16 µM (active) in test [3] and 1.54 µM (active) in test [14].

Values taken from PubChem BioAssay (EPA / NIEHS).
